# Records with an inconclusive call do not appear. Entries that show only a call come without a potency. Active and inactive are the calls of the source. Unless noted, the call rests on the fitted dose curve; in most records, active means well fitted curve in the direction sought with a large enough effect; inconclusive means small, poorly fitted or top-dose-only effect, or another doubt; inactive means no such curve, though single readings can be large; an effect the other way counts as inactive or inconclusive.
# Assays:
# [1] = target: Voltage-gated inwardly rectifying potassium channel KCNH2 (Homo sapiens) (UniProt Q12809); test: qHTS Assay for Small Molecule Inhibitors of the Human hERG Channel Activity (AID 588834);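 further: lower thallium flux fluorescence means stronger hERG block; nearly all actives have a fitted effect of over 50% in size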; further: potency means the concentration at half of the fitted maximal effect
# Outline: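 Concentration-response qHTS measuring drop in thallium-sensitive dye signal. U2OS cells carrying BacMam hERG; compound exposure ~10 min, then stimulation buffer and 2 min read at 1 sec intervals.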
# [2] = target: Luciferin 4-monooxygenase (Photinus pyralis) (UniProt P08659); test: Biochemical firefly luciferase enzyme assay for NPC (AID 624030); further: nearly all actives have a fitted effect of over 70% in size; further: potency means the concentration at half of the fitted maximal effect
# Outline: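 Counter-screen for direct inhibition of the luciferase enzyme by approved-drug library compounds, run at 10 nM enzyme in 50 mM Tris acetate (final). Luminescence was read within 5 min of enzyme-buffer addition and normalized to PTC124 versus DMSO (0%).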
# [3] = S16 Schwann cell PMP22 intronic element firefly luciferase assay (AID 624032); further: nearly all actives have a fitted effect of over 30% in size; further: potency means the concentration at half of the fitted maximal effect
# Outline: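 Rat S16 Schwann cells stably carrying a PMP22 intronic element-driven Fluc reporter were seeded overnight, then exposed to compounds for 24 h at 37 °C. Luminescence was normalized to PTC124 (positive control) and DMSO (0% activity).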
# [4] = S16 Schwann cell PMP22 intronic element beta-lactamase assay (AID 624044; calls by dose curve; further: nearly all actives have a fitted effect of over 15% in size)
# Outline: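 Rat S16 Schwann cells with beta-Lac driven by a PMP22 intronic element, compound-treated 24 h at 37 °C. LiveBLAzer FRET B/G read: 460 nm normalized to potassium clavulanate vs DMSO; 535 nm FRET as viability; concentration-effect curves classified.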
# [5] = S16 Schwann cell viability assay (CellTiter-Glo assay) (AID 624031);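 further: cellular ATP luminescence as a viability measure; series mostly up to about 58 µM; nearly all actives have a fitted effect of over 70% in size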
# Outline: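 Untransfected S16 rat Schwann cells; compound 24 h, 37 °C/5% CO2; CellTiter-Glo ATP luminescence. % activity vs no-cell wells and DMSO controls (0%); concentration-effect curves classed by r2, response magnitude, activity.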
# [6] = target: Glutaminase kidney isoform, mitochondrial (Homo sapiens) (UniProt O94925); test: qHTS for Inhibitors of Glutaminase (GLS): LOPAC Validation (AID 624146);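 further: glutamate product detected by oxidase and peroxidase coupled Amplex red fluorescence gain; series mostly up to about 46 µM; nearly all actives have a fitted effect of over 60% in size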
# Outline: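 Two-point fluorescence kinetic (t0, 30 min RT) for hKGA; glutamate detected via glutamate oxidase–HRP–Amplex Red. Substrate: 1 mM L-glutamine solution; buffer 45 mM KH2PO4, pH 8.2.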
# [7] = qHTS of Trypanosoma Brucei Inhibitors: LOPAC Validation (AID 624147)
# Outline: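 Luminescence from Kinase-Glo Plus, added after a 45-minute room-temperature reaction, served as the end-point read-out. The enzyme and substrate were preincubated with compound before ADP (130 uM final) initiated turnover. Concentration-effect curves came from normalized qHTS data.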
# [8] = target: Glucagon-like peptide 1 receptor (Homo sapiens) (UniProt P43220); test: qHTS of GLP-1 Receptor Agonists: LOPAC Validation (AID 624148);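 further: higher luminescence signal means agonism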
# Outline: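 HEK293 cells stably co-expressing a cAMP-responsive luciferase reporter and a hypersensitive GLP-1R were plated 12 h at 37 °C and exposed to compounds for 4-6 hr at 37 °C, 5% CO2. Luminescence was read 12 min after adding detection reagent.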
# [9] = qHTS of Nrf2 Activators: LOPAC Validation (AID 624149)
# Outline: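 AREc32 cells carrying an ARE-driven firefly luciferase were grown overnight in OPTI-MEM with 5% FBS, then exposed to compounds for 24 hr at 37 deg C. Luciferase signal was read after 30 min with Steady-Glo at RT.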
# Sequence of Luciferin 4-monooxygenase (Photinus pyralis) (P08659 whole entry, looked up): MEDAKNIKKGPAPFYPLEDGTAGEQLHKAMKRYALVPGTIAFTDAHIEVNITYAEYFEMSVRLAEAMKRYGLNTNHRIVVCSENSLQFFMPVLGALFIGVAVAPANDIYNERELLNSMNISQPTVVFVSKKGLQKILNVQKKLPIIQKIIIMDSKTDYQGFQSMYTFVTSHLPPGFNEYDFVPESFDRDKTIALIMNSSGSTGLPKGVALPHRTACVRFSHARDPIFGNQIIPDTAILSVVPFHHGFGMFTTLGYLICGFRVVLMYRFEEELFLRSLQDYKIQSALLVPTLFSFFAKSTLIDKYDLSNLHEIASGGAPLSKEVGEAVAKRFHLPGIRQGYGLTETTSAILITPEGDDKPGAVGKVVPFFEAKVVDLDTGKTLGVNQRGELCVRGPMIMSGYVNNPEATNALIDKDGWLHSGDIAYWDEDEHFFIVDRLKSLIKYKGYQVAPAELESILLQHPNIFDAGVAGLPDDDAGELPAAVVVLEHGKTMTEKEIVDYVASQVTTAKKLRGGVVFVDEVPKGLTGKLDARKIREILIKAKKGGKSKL
# Sequence of Voltage-gated inwardly rectifying potassium channel KCNH2 (Homo sapiens) (Q12809 whole entry, looked up): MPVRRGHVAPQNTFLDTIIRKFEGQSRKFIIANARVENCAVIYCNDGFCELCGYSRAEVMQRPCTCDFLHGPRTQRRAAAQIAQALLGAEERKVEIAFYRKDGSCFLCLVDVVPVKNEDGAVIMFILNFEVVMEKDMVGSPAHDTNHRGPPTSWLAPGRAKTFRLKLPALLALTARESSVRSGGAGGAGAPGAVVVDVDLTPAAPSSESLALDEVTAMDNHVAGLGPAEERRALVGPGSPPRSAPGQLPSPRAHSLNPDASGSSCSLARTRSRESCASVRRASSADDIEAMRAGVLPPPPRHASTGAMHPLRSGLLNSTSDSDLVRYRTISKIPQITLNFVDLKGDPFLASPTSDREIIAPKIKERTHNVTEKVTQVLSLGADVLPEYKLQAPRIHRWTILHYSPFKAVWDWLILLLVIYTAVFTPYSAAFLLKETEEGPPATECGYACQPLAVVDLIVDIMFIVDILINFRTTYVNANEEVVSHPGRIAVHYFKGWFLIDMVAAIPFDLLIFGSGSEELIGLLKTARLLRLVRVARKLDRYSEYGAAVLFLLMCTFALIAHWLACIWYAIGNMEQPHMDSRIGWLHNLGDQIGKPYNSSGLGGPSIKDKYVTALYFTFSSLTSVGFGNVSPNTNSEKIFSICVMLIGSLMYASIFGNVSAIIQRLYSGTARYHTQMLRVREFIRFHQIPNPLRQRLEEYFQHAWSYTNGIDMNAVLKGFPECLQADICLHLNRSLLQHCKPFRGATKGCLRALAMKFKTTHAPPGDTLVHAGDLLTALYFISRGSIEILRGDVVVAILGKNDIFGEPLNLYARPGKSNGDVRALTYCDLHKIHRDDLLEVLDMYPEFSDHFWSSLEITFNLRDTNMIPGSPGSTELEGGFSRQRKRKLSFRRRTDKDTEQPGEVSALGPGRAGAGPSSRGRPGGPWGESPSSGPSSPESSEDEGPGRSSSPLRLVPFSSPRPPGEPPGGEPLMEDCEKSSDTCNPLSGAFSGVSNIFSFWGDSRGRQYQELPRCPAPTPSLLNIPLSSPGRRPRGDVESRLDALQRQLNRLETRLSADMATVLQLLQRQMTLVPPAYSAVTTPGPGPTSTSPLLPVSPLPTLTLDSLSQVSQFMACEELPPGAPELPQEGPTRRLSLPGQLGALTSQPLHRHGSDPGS
# Sequence of Glucagon-like peptide 1 receptor (Homo sapiens) (P43220 whole entry, looked up): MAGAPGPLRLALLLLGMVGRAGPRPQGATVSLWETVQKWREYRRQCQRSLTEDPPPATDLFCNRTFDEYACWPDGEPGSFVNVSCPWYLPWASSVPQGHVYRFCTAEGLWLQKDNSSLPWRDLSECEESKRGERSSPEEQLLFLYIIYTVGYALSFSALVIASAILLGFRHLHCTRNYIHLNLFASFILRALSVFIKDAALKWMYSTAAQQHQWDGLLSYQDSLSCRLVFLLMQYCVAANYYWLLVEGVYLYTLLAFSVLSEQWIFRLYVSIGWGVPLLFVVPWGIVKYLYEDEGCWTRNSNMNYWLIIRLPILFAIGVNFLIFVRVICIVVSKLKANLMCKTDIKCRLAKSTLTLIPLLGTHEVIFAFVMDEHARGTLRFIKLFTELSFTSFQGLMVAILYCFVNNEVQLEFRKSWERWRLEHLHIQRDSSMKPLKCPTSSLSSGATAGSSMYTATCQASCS
# Sequence of Glutaminase kidney isoform, mitochondrial (Homo sapiens) (O94925 whole entry, looked up, canonical isoform): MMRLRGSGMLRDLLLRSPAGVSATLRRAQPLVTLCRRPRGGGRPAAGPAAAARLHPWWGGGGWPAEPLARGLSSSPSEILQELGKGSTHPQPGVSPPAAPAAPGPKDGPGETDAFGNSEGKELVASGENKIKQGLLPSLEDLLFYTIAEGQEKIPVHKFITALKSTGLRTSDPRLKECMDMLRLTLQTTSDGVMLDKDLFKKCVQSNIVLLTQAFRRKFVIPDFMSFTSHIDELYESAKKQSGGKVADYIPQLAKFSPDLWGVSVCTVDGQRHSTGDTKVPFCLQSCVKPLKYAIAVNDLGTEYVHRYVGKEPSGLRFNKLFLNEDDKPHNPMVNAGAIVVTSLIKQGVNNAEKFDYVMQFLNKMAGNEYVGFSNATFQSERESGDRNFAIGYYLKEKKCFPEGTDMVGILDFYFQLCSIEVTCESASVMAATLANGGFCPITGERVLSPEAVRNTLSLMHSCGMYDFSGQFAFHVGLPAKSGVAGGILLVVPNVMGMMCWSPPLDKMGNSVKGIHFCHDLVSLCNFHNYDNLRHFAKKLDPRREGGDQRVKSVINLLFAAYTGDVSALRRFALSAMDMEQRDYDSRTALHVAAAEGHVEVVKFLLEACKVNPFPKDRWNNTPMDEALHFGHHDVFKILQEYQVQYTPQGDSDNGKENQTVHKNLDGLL
smiles,measurement,setting,value
CC(C)(C)NC(=O)[C@H]1CN(Cc2cccnc2)CCN1C[C@@H](O)C[C@@H](Cc1ccccc1)C(=O)N[C@H]1c2ccccc2C[C@H]1O,Potency,[1],inactive
same,Potency,[2],inactive
same,Potency,[3],36.1 µM (active)
same,Potency,[4],inactive
Cc1nc2ccc(CN(C)c3ccc(C(=O)N[C@@H](CCC(=O)O)C(=O)O)s3)cc2c(=O)[nH]1,Potency,[1],inactive
same,Potency,[2],inactive
Nc1ccn([C@@H]2CS[C@H](CO)O2)c(=O)n1,Potency,[1],inactive
same,Potency,[2],inactive
same,outcome,[5],inactive
same,Potency,[3],inactive
COc1cc(C(=O)NS(=O)(=O)c2ccccc2C)ccc1Cc1cn(C)c2ccc(NC(=O)OC3CCCC3)cc12,Potency,[2],16.1 µM (active)
same,outcome,[5],inactive
same,Potency,[3],inactive
same,Potency,[4],inactive
COc1c(N2C[C@@H]3CCCN[C@H]3C2)c(F)cc2c(=O)c(C(=O)O)cn(C3CC3)c12,Potency,[1],inactive
same,Potency,[2],inactive
same,outcome,[5],inactive
same,Potency,[3],inactive
O=c1[nH]c(=O)n(C2CCCO2)cc1F (stereo not drawn),Potency,[2],inactive
same,outcome,[5],inactive
same,Potency,[3],inactive
same,Potency,[4],inactive
CC=CC1=C(C(=O)O)N2C(=O)[C@H](NC(=O)[C@H](N)c3ccc(O)cc3)[C@@H]2SC1,Potency,[1],inactive
same,Potency,[2],inactive
same,outcome,[5],inactive
same,Potency,[3],inactive
O=C(O)CO.[NH2-].[NH2-].[Pt+2],Potency,[1],inactive
same,Potency,[2],inactive
same,outcome,[5],inactive
same,Potency,[3],inactive
O=c1c2ccccc2nc2n1CCc1c-2[nH]c2ccccc12,Potency,[1],inactive
same,outcome,[6],inactive
same,outcome,[7],inactive
same,outcome,[8],inactive
same,outcome,[9],inactive
COC(=O)C1=C(C)NC(C)=C(C(=O)OCCN2CCN(C(c3ccccc3)c3ccccc3)CC2)C1c1cccc([N+](=O)[O-])c1 (stereo not drawn),Potency,[1],3.98 µM (active)
same,Potency,[2],inactive
CC(=O)SC[C@@H](C)C(=O)N1CCC[C@H]1C(=O)N[C@@H](Cc1ccccc1)C(=O)O,Potency,[2],inactive
